Shown are actives, neighbours in structure and some others; about 11% of the full set was active somewhere.
AMA1 RON2 block – qHTS for Inhibitors of AMA1-RON; Towards Development of Antimalarial Drug Lead: Primary Screen; AlphaScreen AMA1-biotinylated RON2 peptide binding; Potency, µM (doses to about 58.2 µM), without a hit: at the highest dose activity change, negative = inhibition, hits mostly inhibitors; 360,000 tested, 0.2% active; AID 720542, 2013;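 note: 0% = vehicle wells and -100% = peptide control; nearly all actives have a fitted effect of over 45% in size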
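AMA1 (3D7) with his tag at 25 nM final met compounds first, then biotinylated RON2 peptide at 25 nM; detection used donor plus acceptor beads, 10 µg/mL apiece, read by AlphaScreen after 30 min at room temperature.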
NS1 function inh – qHTS Assay for Inhibitors of Influenza NS1 Protein Function; Potency, µM (doses to about 46.1 µM), inactives show at the top dose activity, positive = more growth; 270,000 tested, 0.4% active; AID 2326, 2010; calls by dose curve; note: actives are rising curves; nearly all actives have a fitted effect of over 50% in size
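Compounds were scored for reversing the slow growth caused by influenza A NS1 in S. cerevisiae, measured by optical density at 600 nm. Assay medium contained 2% galactose at pH 6.0; NS1-free yeast of the same strain were the positive control.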
Sm TGR block – qHTS Assay for the Inhibitors of Schistosoma Mansoni Peroxiredoxins | Schistosoma mansoni thioredoxin glutathione reductase (TGR), Q962Y6 | purified TGR, DTNB reduction, TNB absorbance 405 nm | Potency, µM (series often up to 114 µM), inactives show at the top dose activity change, negative = inhibition, most hits filed as inhibitors | 360,000 tested, 3% active | AID 485364, 2010; note: % is set by controls: 0 for no effect and ±100 for the full control effect; nearly all actives have a fitted effect of over 60% in size
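Kinetic colorimetric format: TGR-catalysed, NADPH-driven DTNB reduction monitored via TNB absorbance. Enzyme dispensed at 20 nM; compound exposure 15 min at room temperature before reaction start.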
Pf growth 48h – Primary qHTS for delayed death inhibitors of the malarial parasite plastid, 48 hour incubation; Potency, µM (top dose mostly 28.7 µM), for inactives: at the highest dose activity change, negative = inhibition, hits mostly inhibitors; P. falciparum luciferase growth in erythrocytes, 48 h; 310,000 tested, 5.9% active; AID 504832, 2011; note: % is set by controls: 0 for no effect and ±100 for the full control effect
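Luciferase-expressing P. falciparum in infected erythrocytes (2% hematocrit, 0.1% parasitemia final) in RPMI 1640/0.5% Albumax were exposed to compound for 48 hours at 37 C, 5% CO2; growth read as luminescence.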
Pf growth 96h – Primary qHTS for delayed death inhibitors of the malarial parasite plastid, 96 hour incubation. 320,000 tested, 6.9% active. P. falciparum luciferase reporter growth, 96 h. Potency, µM (top dose mostly 28.7 µM), for the others: at the top dose activity change, negative = inhibition, actives largely listed as inhibitors; note: % is set by controls: 0 for no effect and ±100 for the full control effect
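Delayed-death screen, second-generation endpoint: infected erythrocytes, 2% hematocrit, 0.05% parasitemia final; 96 hours at 37 C, 5% CO2; luciferase detection reagent; luminescence decrease equals reduced growth.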
The depositor's hits bear a star; ? = inconclusive; / = no result given. Unless noted, calls come from the whole dose curve; as a rule, active = well fitted curve in the direction sought with a large enough effect; inconclusive = small, poorly fitted or top-dose-only effect, or another doubt; inactive = no such curve, though single readings can be large; an effect the other way counts as inactive or inconclusive. Potency is the fitted concentration of half-maximal effect.

SMILES	AMA1 RON2 block	NS1 function inh	Sm TGR block	Pf growth 48h	Pf growth 96h
CCOC(=O)C(=CNc1ccccc1Cl)C(=O)OCC	14%	-60%	-1%	5%	?
Cc1ccc(-n2c(Cc3cccn3C)nnc2SCC(=O)N2CCN(c3ccccc3)CC2)cc1	-19%	?	40µM*	?	-16%
COc1ccc(N=C2SC(C(=O)Nc3ccc(C(=O)O)cc3)CC(=O)N2Cc2cccs2)cc1 (centres undefined)	-8%	-3%	-3%	?	7.4µM*
Cn1cc(CN2CCC(O)CC2)c(-c2ccc(Oc3ccccc3)cc2)n1	-3%	-2%	-29%	-4%	9.3µM*
CC(C)CN(C(=O)COC(=O)C12CC3CC(CC(C3)C1)C2)c1c(N)n(Cc2ccccc2)c(=O)[nH]c1=O	1%	/	-1%	1.2µM*	0.13µM*
COCC(C)NC(=O)Cc1ccc(F)cc1 (centres undefined)	-3%	22%	-9%	-15%	9.3µM*
Cc1ccc(NC(=O)c2ccc3[nH]c(=O)c(=O)[nH]c3c2)nc1	-8%	-1%	3%	26%	21%
O=C(Nc1ccccc1C(F)(F)F)c1ccc(CN2CCC(Cc3ccccc3)CC2)cc1	-6%	-19%	10%	13µM*	10µM*
Cc1ccc(-c2nnn3c2nc(NCCc2ccccc2)c2ccccc23)cc1	/	/	2%	/	/
COc1ccc(-c2nc3ccccc3n3c(-c4ccc(OC)cc4)c4c(=O)n(C)c(=O)n(C)c4c23)cc1	/	/	8%	/	/
CCCc1cc(-c2[nH]ncc2-c2ccc3c(c2)OCCCO3)c(O)cc1OC	/	-69%	32%	3.7µM*	/
CCC(=O)N1CCc2cc(S(=O)(=O)CCC(=O)N3CCc4ccccc4C3)ccc21	-10%	-3%	1%	-24%	12µM*
O=C(CCCl)Nc1nc2c(s1)CCc1ccccc1-2	-21%	-40%	-32%	?	2.1µM*
CCCCS(=O)(=O)N1CN(S(=O)(=O)CCCC)C2NC(=O)NC21 (centres undefined)	-5%	?	35µM*	36%	114%
C=CCOC(=O)C1=C(C)NC(C)=C(C(=O)OCC=C)C1c1ccc(C)o1	-2%	3%	16µM*	?	-4%
COc1cccc(C2=CC(=O)C[C@H](c3ccc(F)cc3)C2)c1	-1%	/	-1%	2.3µM*	?
Cc1cc(C(=O)NCc2cccc(Br)c2)c2c(C)nn(-c3ccccc3)c2n1	/	/	0%	/	/
O=C(COC(=O)c1nc(Cl)c(Cl)c(Cl)c1Cl)NCc1ccccc1	0%	/	4µM*	-2%	28%
O=C(Nc1ccc(Cl)c(C(F)(F)F)c1)C1CCCN(S(=O)(=O)c2cnc[nH]2)C1 (centres undefined)	-7%	-8%	-24%	?	10µM*
CC(OC(=O)C(C)Oc1ccccc1)C(=O)Nc1ccc(S(=O)(=O)N2CCCCC2)cc1 (centres undefined)	-3%	/	0%	-30%	?
COc1ccc(C(=O)N=C2SC3CS(=O)(=O)CC3N2Cc2ccccc2)cc1OC (centres undefined)	-7%	-5%	9%	?	?
CCOC(=O)C1CCN(C(=O)Cn2c(-c3cccs3)cc3cc(Cl)ccc32)CC1	/	/	2%	/	/
Cc1ccccc1C(=O)Nc1nnc(-c2cccnc2)o1	46%	/	8%	-6%	55%
Cc1cccc(C(=O)c2c(N)sc3c2CCCC3)c1	-6%	11%	?	?	15µM*
CC(=O)N1CCSc2ccc(S(=O)(=O)Nc3ccccc3C)cc21	-1%	0%	-16%	?	?
O=C(Nc1ccccn1)c1cccc(S(=O)(=O)N2CCCc3ccccc32)c1	4%	/	0%	7.4µM*	10µM*
O=C(CSc1n[nH]c(Cc2ccccc2)n1)Nc1ccccc1Br	52%	3%	12%	-38%	5%
COC(=O)c1ccc(N2CCN(C)CC2)c(NC(=O)c2ccc(Br)o2)c1	-4%	-2%	-1%	?	10%
Nc1nc(SCC(=O)c2cc3ccccc3o2)n[nH]1	38%	-2%	0%	0%	59%
